According to publication PMC7862700, “An all-to-all approach to the identification of sequence-specific readers for epigenetic DNA modifications on cytosine”:

Columns and labels:
Assay in all cases: DAPPL (digital affinity profiling via proximity ligation, sequencing); 10 mM Tris-HCl pH 7.5, 50 mM NaCl, 1 mM DTT, 4% glycerol, room temperature, 30 min; GST-TFs on glutathione beads, 16-mer random dsDNA library, 0.1% formaldehyde crosslink after washing; high values mean tight binding
FLI1 = target: T1, FLI1 (Homo sapiens, UniProt Q01543 1-452); conditions: protein: recombinant; tags: N-terminal GST; dsDNA, one strand shown
T1 sequence: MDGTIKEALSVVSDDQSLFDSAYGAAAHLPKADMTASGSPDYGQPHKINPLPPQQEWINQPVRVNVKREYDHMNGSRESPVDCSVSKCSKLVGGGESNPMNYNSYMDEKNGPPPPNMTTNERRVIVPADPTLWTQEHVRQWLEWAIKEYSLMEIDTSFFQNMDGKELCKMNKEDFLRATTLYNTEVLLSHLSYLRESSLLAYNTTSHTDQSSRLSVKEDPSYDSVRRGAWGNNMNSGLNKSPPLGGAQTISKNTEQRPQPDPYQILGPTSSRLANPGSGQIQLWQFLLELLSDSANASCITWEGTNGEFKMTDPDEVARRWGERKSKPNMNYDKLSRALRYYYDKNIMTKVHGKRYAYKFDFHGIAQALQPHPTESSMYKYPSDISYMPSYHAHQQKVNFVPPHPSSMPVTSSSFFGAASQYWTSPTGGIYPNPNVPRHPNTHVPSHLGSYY
How it was run: (§1)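 Sequencing on an Illumina NextSeq500 followed washing, crosslinking with 0.1% formaldehyde, proximity ligation (BsaI/T4 ligase, 1 h, 37 °C) and PCR amplification of pools that had been incubated for 30 min at room temperature with 200 nmole of a random double-stranded 16-mer DNA library in Tris/NaCl/DTT/glycerol buffer. Each pool held DNA-barcoded human transcription factors, expressed in yeast as GST fusions and captured on glutathione beads, plus a tag-only sample. Binding signal is a hexamer's read frequency for a factor divided by its frequency in the tag-only sample.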

ELK1 = target: T2, ELK1 (Homo sapiens, UniProt P19419 1-428); conditions: protein: recombinant; tags: N-terminal GST; dsDNA, one strand shown
T2 sequence: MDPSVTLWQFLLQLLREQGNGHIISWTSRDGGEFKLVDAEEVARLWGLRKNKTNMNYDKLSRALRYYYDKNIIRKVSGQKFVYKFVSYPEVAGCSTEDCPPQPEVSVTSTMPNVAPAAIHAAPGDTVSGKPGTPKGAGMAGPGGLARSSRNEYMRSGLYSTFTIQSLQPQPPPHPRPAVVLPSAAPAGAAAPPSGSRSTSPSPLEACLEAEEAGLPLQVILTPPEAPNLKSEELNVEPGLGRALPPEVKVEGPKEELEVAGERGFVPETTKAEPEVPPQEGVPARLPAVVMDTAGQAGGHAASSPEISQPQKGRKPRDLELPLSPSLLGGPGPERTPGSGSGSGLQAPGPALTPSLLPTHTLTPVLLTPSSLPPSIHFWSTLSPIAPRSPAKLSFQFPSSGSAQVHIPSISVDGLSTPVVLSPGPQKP
How it was run: as §1

GABPA = target: T3, GABPA (Homo sapiens, UniProt Q06546 1-454); conditions: protein: recombinant; tags: N-terminal GST; dsDNA, one strand shown
T3 sequence: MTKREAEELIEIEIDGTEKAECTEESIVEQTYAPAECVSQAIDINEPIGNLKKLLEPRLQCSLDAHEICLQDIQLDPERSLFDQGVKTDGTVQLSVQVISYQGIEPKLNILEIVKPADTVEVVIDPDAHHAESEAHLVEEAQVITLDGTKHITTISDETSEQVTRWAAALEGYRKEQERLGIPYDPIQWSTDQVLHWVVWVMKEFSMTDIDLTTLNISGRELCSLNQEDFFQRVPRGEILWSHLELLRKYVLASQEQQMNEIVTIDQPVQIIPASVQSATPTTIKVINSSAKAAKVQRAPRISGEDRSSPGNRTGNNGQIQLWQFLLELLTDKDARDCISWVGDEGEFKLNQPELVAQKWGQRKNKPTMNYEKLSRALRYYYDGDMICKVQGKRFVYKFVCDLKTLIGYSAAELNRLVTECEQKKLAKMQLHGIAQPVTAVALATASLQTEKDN
How it was run: as §1

ERG = target: T4, ERG (Homo sapiens, UniProt P11308 1-479); conditions: protein: recombinant; tags: N-terminal GST; dsDNA, one strand shown
T4 sequence: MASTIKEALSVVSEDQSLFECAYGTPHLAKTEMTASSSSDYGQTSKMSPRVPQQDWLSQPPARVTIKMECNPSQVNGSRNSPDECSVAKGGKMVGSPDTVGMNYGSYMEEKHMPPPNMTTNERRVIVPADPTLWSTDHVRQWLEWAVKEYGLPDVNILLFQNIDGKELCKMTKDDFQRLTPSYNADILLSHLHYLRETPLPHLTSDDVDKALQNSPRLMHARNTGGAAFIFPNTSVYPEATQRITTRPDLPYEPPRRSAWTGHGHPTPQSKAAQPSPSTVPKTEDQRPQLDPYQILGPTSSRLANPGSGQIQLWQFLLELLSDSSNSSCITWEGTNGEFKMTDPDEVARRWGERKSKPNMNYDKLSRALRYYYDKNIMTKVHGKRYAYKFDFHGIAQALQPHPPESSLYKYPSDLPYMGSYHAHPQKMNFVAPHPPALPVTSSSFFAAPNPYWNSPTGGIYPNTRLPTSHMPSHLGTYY
How it was run: as §1

ELF1 = ELF1 (Homo sapiens, UniProt P32519 1-619); conditions: protein: recombinant; tags: N-terminal GST; dsDNA, one strand shown
How it was run: as §1

EHF = target: T5, EHF (Homo sapiens, UniProt Q9NZC4 1-300); conditions: protein: recombinant; tags: N-terminal GST; dsDNA, one strand shown
T5 sequence: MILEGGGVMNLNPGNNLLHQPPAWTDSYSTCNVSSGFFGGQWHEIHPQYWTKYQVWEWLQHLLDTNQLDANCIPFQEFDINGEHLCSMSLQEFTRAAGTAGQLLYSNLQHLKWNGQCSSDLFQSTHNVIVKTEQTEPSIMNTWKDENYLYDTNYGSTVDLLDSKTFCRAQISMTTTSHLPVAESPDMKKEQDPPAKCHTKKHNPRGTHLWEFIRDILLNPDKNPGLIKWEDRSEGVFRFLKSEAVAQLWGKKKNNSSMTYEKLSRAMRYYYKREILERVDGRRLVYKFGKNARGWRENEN
How it was run: as §1

SPI1 = SPI1 (Homo sapiens, UniProt P17947 1-270); conditions: protein: recombinant; tags: N-terminal GST; dsDNA, one strand shown
How it was run: as §1

SPIB = SPIB (Homo sapiens, UniProt Q01892 1-262); conditions: protein: recombinant; tags: N-terminal GST; dsDNA, one strand shown
How it was run: as §1

ELK3 = target: T6, ELK3 (Homo sapiens, UniProt P41970 1-407); conditions: protein: recombinant; tags: N-terminal GST; dsDNA, one strand shown
T6 sequence: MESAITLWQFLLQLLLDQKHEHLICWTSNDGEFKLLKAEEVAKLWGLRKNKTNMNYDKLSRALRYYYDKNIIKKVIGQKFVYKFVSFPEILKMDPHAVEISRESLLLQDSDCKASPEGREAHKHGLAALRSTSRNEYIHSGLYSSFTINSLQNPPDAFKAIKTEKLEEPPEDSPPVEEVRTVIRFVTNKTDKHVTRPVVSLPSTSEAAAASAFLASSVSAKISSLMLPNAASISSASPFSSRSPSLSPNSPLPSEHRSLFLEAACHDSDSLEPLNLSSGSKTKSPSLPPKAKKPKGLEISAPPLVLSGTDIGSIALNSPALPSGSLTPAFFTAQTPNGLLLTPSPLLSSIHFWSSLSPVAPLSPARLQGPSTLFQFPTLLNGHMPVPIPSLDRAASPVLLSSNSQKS
How it was run: as §1

FEV = target: T7, FEV (Homo sapiens, UniProt Q99581 1-238); conditions: protein: recombinant; tags: N-terminal GST; dsDNA, one strand shown
T7 sequence: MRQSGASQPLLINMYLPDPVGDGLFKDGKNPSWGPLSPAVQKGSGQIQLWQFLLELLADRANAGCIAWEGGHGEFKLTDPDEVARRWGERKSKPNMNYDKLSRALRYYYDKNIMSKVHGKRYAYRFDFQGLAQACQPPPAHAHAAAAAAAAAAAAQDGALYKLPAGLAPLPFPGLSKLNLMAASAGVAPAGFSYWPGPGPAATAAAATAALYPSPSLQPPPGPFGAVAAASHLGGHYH
How it was run: as §1

ETV5 = ETV5 (Homo sapiens, UniProt P41161 1-510); conditions: protein: recombinant; tags: N-terminal GST; dsDNA, one strand shown
How it was run: as §1

HSF1 = HSF1 (Homo sapiens, UniProt Q00613 1-529); conditions: protein: recombinant; tags: N-terminal GST; chain copies: 3; dsDNA, one strand shown
How it was run: as §1

SPIC = target: T8, SPIC (Homo sapiens, UniProt Q8N5J4 1-248); conditions: protein: recombinant; tags: N-terminal GST; dsDNA, one strand shown
T8 sequence: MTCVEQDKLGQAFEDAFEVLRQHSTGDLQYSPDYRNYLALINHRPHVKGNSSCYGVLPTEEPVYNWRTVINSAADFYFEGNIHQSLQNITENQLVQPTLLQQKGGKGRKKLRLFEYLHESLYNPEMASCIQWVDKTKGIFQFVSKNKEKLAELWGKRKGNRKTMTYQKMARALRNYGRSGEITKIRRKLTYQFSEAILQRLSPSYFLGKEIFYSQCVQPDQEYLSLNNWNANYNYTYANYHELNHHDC
How it was run: as §1

ELF4 = ELF4 (Homo sapiens, UniProt Q99607 1-663); conditions: protein: recombinant; tags: N-terminal GST; dsDNA, one strand shown
How it was run: as §1

ELK4 = target: T9, ELK4 (Homo sapiens, UniProt P28324-2 1-405); conditions: protein: recombinant; tags: N-terminal GST; dsDNA, one strand shown
T9 sequence: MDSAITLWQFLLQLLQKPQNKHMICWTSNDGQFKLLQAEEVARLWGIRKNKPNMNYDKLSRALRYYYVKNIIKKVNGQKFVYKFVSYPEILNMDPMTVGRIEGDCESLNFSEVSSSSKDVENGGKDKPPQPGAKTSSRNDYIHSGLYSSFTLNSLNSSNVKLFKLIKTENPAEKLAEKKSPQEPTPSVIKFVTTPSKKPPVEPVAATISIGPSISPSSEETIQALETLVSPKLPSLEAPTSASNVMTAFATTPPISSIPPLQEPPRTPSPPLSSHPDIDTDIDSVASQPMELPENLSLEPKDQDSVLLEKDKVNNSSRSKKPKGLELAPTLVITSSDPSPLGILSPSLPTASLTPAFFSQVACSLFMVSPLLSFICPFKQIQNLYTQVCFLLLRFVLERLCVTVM
How it was run: as §1

ETV2 = target: T10, ETV2 (Homo sapiens, UniProt O00321 1-342); conditions: protein: recombinant; tags: N-terminal GST; dsDNA, one strand shown
T10 sequence: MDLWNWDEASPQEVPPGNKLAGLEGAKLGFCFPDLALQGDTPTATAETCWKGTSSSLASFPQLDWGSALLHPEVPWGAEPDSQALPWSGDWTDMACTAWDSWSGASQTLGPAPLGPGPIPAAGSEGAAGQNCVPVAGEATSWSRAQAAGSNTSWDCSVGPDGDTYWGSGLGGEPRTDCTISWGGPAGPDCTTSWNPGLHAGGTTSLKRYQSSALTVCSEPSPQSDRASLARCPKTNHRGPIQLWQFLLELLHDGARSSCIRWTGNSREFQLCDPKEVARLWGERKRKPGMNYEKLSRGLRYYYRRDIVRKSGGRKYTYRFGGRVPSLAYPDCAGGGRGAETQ
How it was run: as §1

ELF3 = target: T11, ELF3 (Homo sapiens, UniProt P78545 1-371); conditions: protein: recombinant; tags: N-terminal GST; dsDNA, one strand shown
T11 sequence: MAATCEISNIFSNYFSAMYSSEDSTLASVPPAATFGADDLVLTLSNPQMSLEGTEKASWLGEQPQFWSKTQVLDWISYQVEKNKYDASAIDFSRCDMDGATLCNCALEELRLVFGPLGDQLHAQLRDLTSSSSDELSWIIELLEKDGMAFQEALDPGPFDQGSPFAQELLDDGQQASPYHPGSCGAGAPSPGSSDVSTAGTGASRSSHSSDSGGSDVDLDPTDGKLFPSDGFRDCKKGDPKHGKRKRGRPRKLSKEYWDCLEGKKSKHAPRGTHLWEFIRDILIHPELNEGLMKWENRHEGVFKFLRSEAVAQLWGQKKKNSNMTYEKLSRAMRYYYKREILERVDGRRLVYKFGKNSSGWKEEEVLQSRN
How it was run: as §1

CRX = CRX (Homo sapiens, UniProt O43186 1-299); conditions: protein: recombinant; tags: N-terminal GST; dsDNA, one strand shown
How it was run: as §1

ETV1 = ETV1 (Homo sapiens, UniProt P50549 1-477); conditions: protein: recombinant; tags: N-terminal GST; dsDNA, one strand shown
How it was run: as §1

Sequence of ELF4 (Q99607 whole entry): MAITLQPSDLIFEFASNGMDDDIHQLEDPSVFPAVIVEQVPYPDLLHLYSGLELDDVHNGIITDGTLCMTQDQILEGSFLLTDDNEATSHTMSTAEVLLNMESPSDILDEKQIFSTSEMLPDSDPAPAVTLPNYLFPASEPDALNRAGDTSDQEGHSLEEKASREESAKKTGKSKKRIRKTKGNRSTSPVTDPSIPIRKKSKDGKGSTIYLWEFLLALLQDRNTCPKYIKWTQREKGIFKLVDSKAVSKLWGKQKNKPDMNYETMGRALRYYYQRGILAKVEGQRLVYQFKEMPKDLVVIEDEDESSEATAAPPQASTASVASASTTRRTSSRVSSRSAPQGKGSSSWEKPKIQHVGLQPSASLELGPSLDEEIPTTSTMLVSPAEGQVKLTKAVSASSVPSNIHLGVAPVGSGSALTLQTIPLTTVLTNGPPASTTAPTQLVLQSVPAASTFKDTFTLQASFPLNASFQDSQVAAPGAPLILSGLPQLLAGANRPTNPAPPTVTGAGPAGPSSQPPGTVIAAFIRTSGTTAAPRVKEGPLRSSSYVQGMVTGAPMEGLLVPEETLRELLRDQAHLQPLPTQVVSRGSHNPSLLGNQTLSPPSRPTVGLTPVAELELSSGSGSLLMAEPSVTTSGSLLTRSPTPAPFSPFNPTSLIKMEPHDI
Sequence of ELF1 (P32519 whole entry): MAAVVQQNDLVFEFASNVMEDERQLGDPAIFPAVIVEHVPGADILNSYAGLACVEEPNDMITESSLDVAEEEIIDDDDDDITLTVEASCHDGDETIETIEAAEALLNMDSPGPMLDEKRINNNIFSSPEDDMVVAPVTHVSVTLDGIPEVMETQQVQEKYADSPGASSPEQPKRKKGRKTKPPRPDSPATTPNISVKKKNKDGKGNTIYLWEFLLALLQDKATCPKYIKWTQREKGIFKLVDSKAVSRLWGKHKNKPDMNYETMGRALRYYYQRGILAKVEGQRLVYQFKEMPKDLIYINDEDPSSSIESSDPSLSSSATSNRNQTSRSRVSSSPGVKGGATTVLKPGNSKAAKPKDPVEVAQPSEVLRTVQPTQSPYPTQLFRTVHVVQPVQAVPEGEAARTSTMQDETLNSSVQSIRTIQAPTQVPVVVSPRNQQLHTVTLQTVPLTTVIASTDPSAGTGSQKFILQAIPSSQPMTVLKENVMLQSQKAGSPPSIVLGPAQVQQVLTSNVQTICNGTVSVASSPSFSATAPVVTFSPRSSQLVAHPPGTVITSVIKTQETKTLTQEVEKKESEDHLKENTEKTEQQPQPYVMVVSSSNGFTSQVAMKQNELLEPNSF
Sequence of CRX (O43186 whole entry): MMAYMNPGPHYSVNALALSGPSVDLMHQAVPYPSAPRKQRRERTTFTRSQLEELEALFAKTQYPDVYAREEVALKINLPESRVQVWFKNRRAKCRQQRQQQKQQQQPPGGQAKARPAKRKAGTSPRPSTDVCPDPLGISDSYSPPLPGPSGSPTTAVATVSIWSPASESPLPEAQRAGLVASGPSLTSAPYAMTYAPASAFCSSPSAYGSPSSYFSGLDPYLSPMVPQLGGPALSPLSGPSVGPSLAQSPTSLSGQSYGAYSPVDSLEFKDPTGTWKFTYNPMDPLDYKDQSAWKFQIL
Sequence of ETV5 (P41161 whole entry): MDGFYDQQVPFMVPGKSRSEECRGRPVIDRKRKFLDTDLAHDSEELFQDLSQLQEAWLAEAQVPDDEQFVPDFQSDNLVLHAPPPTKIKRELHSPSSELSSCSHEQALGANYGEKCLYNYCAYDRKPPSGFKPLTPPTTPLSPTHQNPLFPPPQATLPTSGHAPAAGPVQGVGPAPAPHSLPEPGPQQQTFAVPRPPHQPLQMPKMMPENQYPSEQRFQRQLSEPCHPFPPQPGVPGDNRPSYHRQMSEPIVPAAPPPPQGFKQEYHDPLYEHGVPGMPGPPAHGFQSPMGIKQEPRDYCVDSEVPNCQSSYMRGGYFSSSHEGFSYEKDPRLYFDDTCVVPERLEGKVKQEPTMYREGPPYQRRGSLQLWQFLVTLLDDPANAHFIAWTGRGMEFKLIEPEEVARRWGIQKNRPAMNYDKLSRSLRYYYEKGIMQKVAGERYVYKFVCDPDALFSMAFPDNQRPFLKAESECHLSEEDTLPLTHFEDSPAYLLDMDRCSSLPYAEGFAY
Sequence of ETV1 (P50549 whole entry): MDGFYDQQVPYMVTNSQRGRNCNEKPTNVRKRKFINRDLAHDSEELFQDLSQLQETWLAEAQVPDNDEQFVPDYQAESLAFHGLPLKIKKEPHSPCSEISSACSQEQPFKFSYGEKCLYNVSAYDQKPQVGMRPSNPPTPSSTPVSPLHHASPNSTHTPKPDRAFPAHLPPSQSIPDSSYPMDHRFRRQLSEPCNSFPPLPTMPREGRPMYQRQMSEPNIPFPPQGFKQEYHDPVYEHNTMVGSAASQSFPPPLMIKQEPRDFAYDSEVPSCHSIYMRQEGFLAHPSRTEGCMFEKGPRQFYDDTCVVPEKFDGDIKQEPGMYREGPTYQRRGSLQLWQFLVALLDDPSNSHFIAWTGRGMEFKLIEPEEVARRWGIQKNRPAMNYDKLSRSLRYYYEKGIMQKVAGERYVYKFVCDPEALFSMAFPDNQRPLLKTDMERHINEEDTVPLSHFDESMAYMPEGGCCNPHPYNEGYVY
Sequence of SPIB (Q01892 whole entry): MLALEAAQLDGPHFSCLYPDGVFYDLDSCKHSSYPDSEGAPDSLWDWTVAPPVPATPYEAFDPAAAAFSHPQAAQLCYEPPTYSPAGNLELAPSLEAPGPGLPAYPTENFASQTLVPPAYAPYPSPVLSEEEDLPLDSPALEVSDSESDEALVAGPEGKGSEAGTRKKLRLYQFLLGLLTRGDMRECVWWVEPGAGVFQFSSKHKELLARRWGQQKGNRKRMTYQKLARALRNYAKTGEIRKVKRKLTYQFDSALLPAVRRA
Sequence of HSF1 (Q00613 whole entry): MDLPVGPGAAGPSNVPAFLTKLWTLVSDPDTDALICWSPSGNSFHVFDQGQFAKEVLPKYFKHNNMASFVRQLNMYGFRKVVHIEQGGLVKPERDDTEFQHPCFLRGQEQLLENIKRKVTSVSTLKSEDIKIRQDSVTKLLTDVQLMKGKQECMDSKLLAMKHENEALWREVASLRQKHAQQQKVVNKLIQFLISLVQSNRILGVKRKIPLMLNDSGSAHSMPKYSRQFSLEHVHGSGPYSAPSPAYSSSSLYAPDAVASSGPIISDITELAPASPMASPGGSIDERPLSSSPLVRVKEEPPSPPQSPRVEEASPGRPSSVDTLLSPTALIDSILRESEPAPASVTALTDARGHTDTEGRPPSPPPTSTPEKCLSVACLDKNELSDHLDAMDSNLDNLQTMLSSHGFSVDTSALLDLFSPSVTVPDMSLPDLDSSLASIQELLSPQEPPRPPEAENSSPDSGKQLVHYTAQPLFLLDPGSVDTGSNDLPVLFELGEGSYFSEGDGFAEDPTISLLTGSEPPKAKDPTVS

CTATCT
binding signal (FLI1): 1.26 fold enrichment (6-mer frequency, TF over GST control)
binding signal (ELK1): 1.43 fold enrichment (6-mer frequency, TF over GST control)
binding signal (GABPA): 1.34 fold enrichment (6-mer frequency, TF over GST control)
binding signal (ERG): 1.29 fold enrichment (6-mer frequency, TF over GST control)
binding signal (ELF1): 1.34 fold enrichment (6-mer frequency, TF over GST control)
binding signal (EHF): 1.54 fold enrichment (6-mer frequency, TF over GST control)
binding signal (SPI1): 1.42 fold enrichment (6-mer frequency, TF over GST control)
binding signal (SPIB): 1.28 fold enrichment (6-mer frequency, TF over GST control)
binding signal (ELK3): 1.48 fold enrichment (6-mer frequency, TF over GST control)
binding signal (FEV): 1.34 fold enrichment (6-mer frequency, TF over GST control)
binding signal (ETV5): 1.22 fold enrichment (6-mer frequency, TF over GST control)
binding signal (HSF1): 1.4 fold enrichment (6-mer frequency, TF over GST control)
binding signal (SPIC): 1.34 fold enrichment (6-mer frequency, TF over GST control)
binding signal (ELF4): 1.34 fold enrichment (6-mer frequency, TF over GST control)
binding signal (ELK4): 1.15 fold enrichment (6-mer frequency, TF over GST control)
binding signal (ETV2): 1.39 fold enrichment (6-mer frequency, TF over GST control)
binding signal (ELF3): 1.29 fold enrichment (6-mer frequency, TF over GST control)
binding signal (CRX): 1.4 fold enrichment (6-mer frequency, TF over GST control)
binding signal (ETV1): 1.24 fold enrichment (6-mer frequency, TF over GST control)
